bovine MsrA act = bovine MsrA enzyme activators, primary screen, biochemical, absorbance, HTS; Methionine sulfoxide reductase A (Bos taurus); purified bovine MsrA, absorbance read-out; activation, % at 10.6 µM; 360,000 compounds, 0.3% hits; AID 602163, 2012; in the data active = activation above about 7.5%;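 also: 0% = vehicle and 100% = reference activator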
ABCB6 inh MLPCN = ABCB6 transporter inhibitors, primary screen, K562-ABCB6 cells, flow cytometry, MLPCN library; K562-ABCB6 porphyrin accumulation, 1 h; hits give low values; fluorescence ratio to DMSO, % at 10 µM; 360,000 compounds, 0.19% hits;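 active = fluorescence ratio to DMSO below 75%, the collection mean minus 3 SD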;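 also: signal is porphyrin accumulated inside mitochondria; 100% equals median channel fluorescence of DMSO control wells; lower ratio means ABCB6 inhibition with less porphyrin fluorescence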
Target sequence (Q9NP58 whole entry, looked up): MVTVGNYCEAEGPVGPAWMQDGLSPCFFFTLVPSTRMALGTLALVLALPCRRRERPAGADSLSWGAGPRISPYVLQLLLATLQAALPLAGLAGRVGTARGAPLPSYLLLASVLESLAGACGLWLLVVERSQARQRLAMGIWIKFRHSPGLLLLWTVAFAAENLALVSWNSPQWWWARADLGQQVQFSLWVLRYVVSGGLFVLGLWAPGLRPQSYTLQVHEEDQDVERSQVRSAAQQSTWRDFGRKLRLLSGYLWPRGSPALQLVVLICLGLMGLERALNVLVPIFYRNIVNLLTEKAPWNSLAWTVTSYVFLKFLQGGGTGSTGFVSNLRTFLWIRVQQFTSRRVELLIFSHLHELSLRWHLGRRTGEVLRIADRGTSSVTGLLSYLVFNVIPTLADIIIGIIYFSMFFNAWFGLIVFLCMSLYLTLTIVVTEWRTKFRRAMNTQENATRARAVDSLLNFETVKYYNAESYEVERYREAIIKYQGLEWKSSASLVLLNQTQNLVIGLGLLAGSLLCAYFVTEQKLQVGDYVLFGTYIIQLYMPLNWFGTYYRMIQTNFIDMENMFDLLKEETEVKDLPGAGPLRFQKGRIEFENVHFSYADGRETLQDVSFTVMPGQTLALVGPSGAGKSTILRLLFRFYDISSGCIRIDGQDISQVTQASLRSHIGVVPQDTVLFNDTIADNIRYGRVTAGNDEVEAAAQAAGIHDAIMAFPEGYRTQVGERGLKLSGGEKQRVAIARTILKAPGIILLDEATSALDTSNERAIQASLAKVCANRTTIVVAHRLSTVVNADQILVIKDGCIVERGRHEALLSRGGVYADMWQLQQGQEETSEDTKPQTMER
MsrA inh = bovine MsrA enzyme inhibitors, primary screen, biochemical, absorbance, HTS; Methionine sulfoxide reductase A (Bos taurus); purified bovine MsrA, absorbance read-out; inhibition, % at 15.5 µM; 360,000 compounds, 0.75% hits; AID 651718, 2012; in the data active = inhibition above about 4.5%;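 also: 0% = vehicle wells with enzyme and 100% = reference inhibitor wells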
SMARCA2 act = SMARCA2 (BRM) function activators, primary screen, cell-based, luminescence, high throughput; 370,000 compounds, 1% hits; activation, % at 9.1 µM; MG213 cells, MMTV-luciferase reporter, dexamethasone, overnight; in the data active = activation above about 7.8%;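 also: 0% = vehicle wells and 100% = reference activator wells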
SMARCA2 conf = SMARCA2 (BRM) function activators, confirmation, cell-based, luminescence, triplicate; MG213 cells, MMTV-luciferase with dexamethasone, overnight; MG213 cells expressing E1A, Rb sequestered; DMSO wells 0%, reference activator 100%; 3,500 compounds, 30% hits; shares compounds with SMARCA2 act; activation, % at 9.1 µM;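 active = activation above its plate's cutoff, the mean activation of tested wells plus 3 SD, cut at about 7.9% in these data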
VP16 Luc act = GAL4-VP16 luciferase reporter activation, counter-screen for SMARCA2 (BRM) activator project, cell-based, pG5luc, luminescence, high throughput | AID 686939, 2013 | 3,500 compounds, 41% hits | shares compounds with SMARCA2 act | HEK293 GAL4-VP16 pG5luc reporter; scaled: DMSO wells 0%, SAHA wells 100% | activation, % at 9.1 µM;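 active = activation above the solvent-only control well mean plus 3 SD, averaged across control plates, cut at about 5.2% in these data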
The depositor's hits bear a star; x = no result shown. Sampled rows, rich in hits. Any-hit rate of the full collection: about 2.1%.

SMILES	bovine MsrA act	ABCB6 inh MLPCN	MsrA inh	SMARCA2 act	SMARCA2 conf	VP16 Luc act
CC(=O)NS(=O)(=O)c1ccc(N=NN2CCCCC2)cc1	-1.1	99.0	2.0	-1.9	x	x
COc1ccc(NC(=O)c2sccc2C)cn1	-7.8	95.0	0.0	14.1*	3.0	1.8
COc1ccc(NC(=O)c2ccc(Oc3ncccn3)cc2)cc1	-14.7	89.0	0.2	9.4*	2.1	3.9
Cc1c(NC(=O)C2CCCN(S(=O)(=O)c3ccc(Cl)s3)C2)c(=O)n(-c2ccccc2)n1C (stereo not drawn)	x	x	x	-4.7	x	x
COc1ccc(NC(=O)C2(C)Cc3c(-c4ccc(N(C)C)cc4)ccnc3O2)cc1 (stereo not drawn)	-2.0	94.0	-0.5	-1.4	x	x
Cc1cc(NC(=O)CSc2nnnn2-c2ccccc2F)no1	-3.5	173.0	0.0	-1.3	x	x
CCN(CC)S(=O)(=O)c1ccc(NC(=O)c2ccccn2)cc1	-8.9	88.0	-0.4	9.8*	5.7	8.5*
COc1cc(NC(=O)CSCc2cnn(-c3ccccc3)c2-n2cccc2)cc(OC)c1	1.0	109.0	0.1	-5.9	x	x
C[C@H](CO)N1C[C@H](C)[C@@H](CN(C)C(=O)CCC(F)(F)F)OCc2cn(nn2)CCCC1=O	x	x	-0.1	8.4*	0.5	0.8
O=C(CCNc1n[nH]c(=O)[nH]c1=O)N/N=C/c1ccccc1Br	-4.1	100.0	-0.6	-1.2	x	x
O=C(CSc1nnc(-c2cccnc2)n1-c1ccccc1)Nc1ccc(OCc2ccccc2)cc1	x	x	x	-5.1	x	x
Cc1ccc(CSc2nn3c(=O)c(C)nnc3s2)cc1	-4.3	88.0	0.9	8.6*	2.4	1.1
COc1ccc(C(=O)C(=NNc2ccccc2)c2ccc(OC)cc2)cc1	-6.4	97.0	1.8	-3.5	x	x
Cn1sc2ccccc2c1=O	7.8*	99.0	1.1	12.8*	16.4*	2.4
O=C(CCCl)NC1CCCCN(Cc2ccc(OC(F)(F)F)cc2)C1=O (stereo not drawn)	x	x	x	0.3	x	x
COc1ccc(S[C@]2(C(=O)N3CCN(C(C)=O)CC3)CC(=O)N(C(=O)CCc3ccccc3)[C@@H]2c2ccc(OC)cc2)cc1	x	x	x	-5.9	x	x
COc1cccc(N2CCN(CC(=O)N(C)Cc3ccccc3Cl)CC2)c1	x	x	x	-3.5	x	x
S=c1[nH]ccn1Cc1ccccc1	-0.3	99.0	0.3	8.9*	-1.2	1.1
Cc1ccc(Nc2cccccc2=O)cc1	-16.0	88.0	0.8	9.3*	7.2	8.4*
Cn1ccnc1SCC(=O)N1CCc2ccccc21	-3.9	98.0	-0.9	8.2*	10.7*	8.7*
Cc1cccc(-c2nnc(-c3ccc4ccccc4c3)o2)c1	-0.6	92.0	-0.8	10.5*	6.8	4.3
Cc1ccc(-n2c(SCC(=O)N/N=C/C=C\c3ccccc3[N+](=O)[O-])nnc2-c2ccccc2)cc1	x	x	x	0.4	x	x
Cc1ccc(C(=O)NNC(=O)Cc2cccs2)cc1	-2.2	94.0	-0.5	9.1*	2.5	1.7
COC(=O)N/N=C\C=C\c1ccc2c(c1)OCO2	-10.4	97.0	3.4	1.1	x	x
CCOc1ccccc1NC(=O)CSc1nc2ccccc2nc1N1CCCC1	-3.7	102.0	-0.1	8.3*	-2.5	0.4
SMILES	bovine MsrA act	ABCB6 inh MLPCN	MsrA inh	SMARCA2 act	SMARCA2 conf	VP16 Luc act
CCc1noc2cc(-c3ccccc3)n(C)c(=O)c12	x	x	-0.7	9.7*	14.3*	6.8*
CCn1c(=S)[nH]c2scc(-c3cccs3)c2c1=O	5.3	91.0	2.9	-1.6	x	x
CCN(CC)CCn1c2ccccc2c2nc3ccc([N+](=O)[O-])cc3cc21	-1.4	178.0	1.3	10.1*	99.0*	5.0
Cc1ccc2nc(N3C(=O)C(O)=C(C(=O)c4ccco4)C3c3cccs3)sc2c1 (stereo not drawn)	-11.2	100.0	1.5	11.6*	2.0	10.3*
COc1cccc(OCC(=O)Nc2ccccc2-c2ccccc2)c1	-2.6	100.0	1.6	-5.2	x	x
COc1cccc(NC(=O)CN2C(=O)NC3(CCc4ccccc43)C2=O)c1 (stereo not drawn)	-1.9	93.0	-0.5	9.0*	0.0	0.3
CCC1CCCCN1C(=O)CSc1nnc(-c2cccs2)o1 (stereo not drawn)	-3.1	86.0	-0.3	8.0*	12.2*	8.4*
COC(=O)Nc1nnc(-c2ccc(OC)cc2)s1	-2.7	97.0	-0.6	8.1*	6.0	5.2*
N#Cc1ccccc1N1CCN(S(=O)(=O)c2ccc3c(c2)CCC(=O)N3)CC1	x	x	x	-0.1	x	x
CCOC(=O)/C=C1\CC(C(=O)OCC)Oc2c(OC)cccc21 (stereo not drawn)	-2.0	98.0	0.4	9.6*	-3.4	1.1
O=c1[nH]c(CN2CCN(S(=O)(=O)c3ccccc3C(F)(F)F)CC2)nc2sc3c(c12)CCCC3	-1.7	95.0	-1.0	11.6*	-2.5	-0.1
c1ccc(-c2cc(N3CCCCC3)ncn2)cc1	-5.3	87.0	1.0	8.2*	8.5*	8.6*
CCOC(=O)CNC(=O)/C=C/c1ccc2c(c1)OCO2	-12.5	86.0	3.7	-5.0	x	x
CCOc1ccc(NC(=O)C(=O)NCC2CCCN2CC)cc1 (stereo not drawn)	-4.6	98.0	0.6	1.0	x	x
CCOc1ccccc1NC(=O)CSc1nc2ccccc2nc1N1CCOCC1	-3.4	99.0	0.1	-2.6	x	x
O=C(NCCc1ccccc1)OCc1cn(Cc2c(F)cccc2F)nn1	x	x	x	-1.7	x	x
O=C1[C@H]2C[C@@]3(n4ccc5ccccc54)c4ccccc4N(S(=O)(=O)c4ccccc4)[C@H]3N2C(=O)CN1Cc1ccccc1	x	x	x	-0.8	x	x
O=C(NCc1ccccc1)OCCCN1C(=O)CCC12CCCCC2	x	x	x	-0.5	x	x
CCN(CC)C(=N)/C(C#N)=N/Nc1ccccc1	0.9	105.0	0.8	12.9*	6.7	1.3
O=C(Nc1ccccn1)c1csc2c1CCCC2	-8.9	100.0	-0.5	11.4*	5.5	6.5*
Cc1ccccc1C(=O)N(C)[C@H]1C[C@H]2c3[nH]c4c(-c5ccc6c(c5)OCO6)cccc4c3CCN2C[C@H]1[C@H](C)O	x	x	x	-1.1	x	x
Cc1sc2nc(CN3CCCCC3)nc(Nc3ccc4c(c3)OCCO4)c2c1C	-3.4	104.0	0.7	9.2*	10.6*	-1.1
CC1(C(=O)OCC(=O)Nc2ccc3ccccc3c2)CC1(Cl)Cl (stereo not drawn)	-13.2	98.0	-0.7	8.5*	6.0	6.3*

Source: PubChem BioAssay
